Assay results as given in ChEMBL document CHEMBL1961873, “Compounds: GSK PKIS; Assays: Nanosyn kinase panel” (2012).

target: Vascular endothelial growth factor receptor 3 (Homo sapiens) (UniProt P35916); settings: at 0.1 µM
Sequence (P35916 whole entry): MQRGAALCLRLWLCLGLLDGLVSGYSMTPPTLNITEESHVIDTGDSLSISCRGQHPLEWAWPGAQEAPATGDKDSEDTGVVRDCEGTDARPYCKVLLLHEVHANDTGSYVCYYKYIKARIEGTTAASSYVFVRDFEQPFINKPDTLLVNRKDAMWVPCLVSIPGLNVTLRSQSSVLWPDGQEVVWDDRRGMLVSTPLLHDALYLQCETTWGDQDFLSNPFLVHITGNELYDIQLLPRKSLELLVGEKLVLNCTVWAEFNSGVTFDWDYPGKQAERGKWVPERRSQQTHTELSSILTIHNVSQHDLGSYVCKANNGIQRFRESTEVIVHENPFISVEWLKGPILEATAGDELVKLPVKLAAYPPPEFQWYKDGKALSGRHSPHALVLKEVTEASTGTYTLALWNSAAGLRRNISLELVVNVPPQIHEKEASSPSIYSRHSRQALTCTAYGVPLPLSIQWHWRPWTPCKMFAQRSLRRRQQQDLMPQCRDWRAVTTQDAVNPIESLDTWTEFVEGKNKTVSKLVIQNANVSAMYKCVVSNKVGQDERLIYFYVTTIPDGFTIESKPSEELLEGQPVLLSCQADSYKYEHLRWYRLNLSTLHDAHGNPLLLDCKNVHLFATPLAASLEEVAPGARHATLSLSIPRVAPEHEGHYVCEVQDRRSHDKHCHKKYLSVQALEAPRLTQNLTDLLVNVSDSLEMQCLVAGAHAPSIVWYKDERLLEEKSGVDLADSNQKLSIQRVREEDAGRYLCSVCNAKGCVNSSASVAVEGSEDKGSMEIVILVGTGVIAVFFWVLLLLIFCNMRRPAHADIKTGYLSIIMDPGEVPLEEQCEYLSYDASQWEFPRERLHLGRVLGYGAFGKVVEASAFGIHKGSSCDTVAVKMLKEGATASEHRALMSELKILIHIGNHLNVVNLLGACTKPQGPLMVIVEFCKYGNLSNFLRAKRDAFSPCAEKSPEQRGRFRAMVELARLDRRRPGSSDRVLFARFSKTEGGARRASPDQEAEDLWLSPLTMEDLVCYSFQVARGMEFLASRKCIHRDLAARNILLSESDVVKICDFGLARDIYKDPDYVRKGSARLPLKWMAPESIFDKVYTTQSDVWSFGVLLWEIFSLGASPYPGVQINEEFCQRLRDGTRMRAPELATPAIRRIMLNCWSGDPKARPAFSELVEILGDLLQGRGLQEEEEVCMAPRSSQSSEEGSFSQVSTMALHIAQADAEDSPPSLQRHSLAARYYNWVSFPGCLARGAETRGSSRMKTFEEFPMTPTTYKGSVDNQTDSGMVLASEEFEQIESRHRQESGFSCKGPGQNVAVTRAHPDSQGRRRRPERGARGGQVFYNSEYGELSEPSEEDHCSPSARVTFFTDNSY

Structure (SMILES)	inhibition [%]
CCn1c(-c2nonc2N)nc2c(C#CC(C)(C)O)nc(OCCNC)cc21	1.76
COC(=O)Nc1nc2cc(Oc3ccc(NC(=O)Nc4cccc(Br)c4)cc3)ccc2[nH]1	3.16
Nc1nccc(-c2c(-c3ccc(F)cc3)nn3cc(C(F)(F)F)ccc23)n1	0.03
CN(C)CCCn1c(-c2nonc2N)nc2cnccc21	15.4
COc1cc(Nc2nccc(-c3cnn4ncccc34)n2)cc(OC)c1	10.4
C[C@@H](Oc1cc(-n2cnc3ccc(OC[C@@H](O)CO)cc32)sc1C(N)=O)c1ccccc1Cl	3.69
N#Cc1cccc(Nc2nccc(-c3cnn4ncccc34)n2)c1	5.06
COc1cc(/C=N/Nc2ncnc3c2cnn3C(C)C)ccc1O	13.8
Nc1ccc(C#Cc2cncnc2Nc2ccc(OCc3cccc(F)c3)c(Cl)c2)cc1	1.01
Cc1ccc2c(c1)/C(=N/Nc1ccc(S(N)(=O)=O)cc1)C(=O)N2	2.09
NC(=O)c1cccc(Nc2nccc(Nc3cccc(F)c3)n2)c1	1.81
NS(=O)(=O)c1ccc(NC=C2C(=O)Nc3ccc4ncsc4c32)cc1	63.9
Cc1ccc2c(-c3ccnc(Nc4cccc(C(F)(F)F)c4)n3)c(-c3ccccc3)nn2n1	4.59
NS(=O)(=O)c1ccc(N/N=C2\C(=O)Nc3ccc(Cl)cc32)cc1	4.36
COC(=O)c1cncc(/C=C/c2c(C)cc(O)cc2C)c1	4.3
COc1cccc(-n2ncc3c(N/N=C/c4ccc(S(C)(=O)=O)cc4)ncnc32)c1	-2.95
CN(C)C(=O)O[C@H]1CN[C@H](C#Cc2cc3ncnc(Nc4ccc(OCc5cccc(F)c5)c(Cl)c4)c3s2)C1	2.38

Structure (SMILES)	inhibition [%]
Cc1cc(Cl)cc2c1NC(=O)C2=NNc1ccc(S(N)(=O)=O)cc1	1.38
Cc1ccc(C(=O)NC2CC2)cc1-c1ccc2[nH]ncc2c1	-0.16
O=C(Nc1ccc(Oc2ccc3[nH]c(NC(=O)c4ccco4)nc3c2)cc1)Nc1cc(C(F)(F)F)ccc1F	-7.79
NS(=O)(=O)c1ccc(-c2cc3ccncc3cc2OCc2ccccc2)cc1	-1.68
Cc1cc(O)cc(C)c1/C=C/c1cncc(C(=O)N(C)C)c1	4.71
CN(c1ccc(NC(=O)Nc2ccc(OC(F)(F)F)cc2)cc1)c1ccnc(Nc2cccc(S(N)(=O)=O)c2)n1	37.5
Cc1ccc(O)cc1Nc1ccnc2ccc(S(C)(=O)=O)cc12	21.3
Cc1cc(-c2ccccn2)cc(C)c1/C=C/c1cncc(-c2nn[nH]n2)c1	9.28
O=C1Nc2ccccc2/C1=C/Nc1ccc2[nH]c(=O)[nH]c2c1	4.3
ON=C1CCc2cc(-c3nc(C4CCNCC4)[nH]c3-c3ccncc3)ccc21	-0.02
C[C@@H](Oc1cc(-n2cnc3ccc(OCC4CCN(C)CC4)cc32)sc1C(N)=O)c1ccccc1C(F)(F)F	1.45
Cc1nc(-c2ccccc2)n2nc(NCCCN3CCOCC3)ncc12	2.75
[O-][S+]1CCN(Cc2ccc(-c3ccc4ncnc(Nc5ccc(OCc6ccccc6)c(Cl)c5)c4c3)o2)CC1	7.2
Oc1cccc(-c2nc(-c3ccccc3)[nH]c2-c2ccncc2)c1	7.41
Nc1nccc(-c2c(-c3ccc(F)cc3)ncn2CCCN2CCOCC2)n1	15.4
Cc1ccc(Nc2ccnc(Nc3cccc(C(N)=O)c3)n2)cc1O	64

target: Vascular endothelial growth factor receptor 3 (Homo sapiens) (UniProt P35916); settings: at 1 µM

Structure (SMILES)	inhibition [%]
CCn1c(-c2nonc2N)nc2c(C#CC(C)(C)O)nc(OCCNC)cc21	11.6
COC(=O)Nc1nc2cc(Oc3ccc(NC(=O)Nc4cccc(Br)c4)cc3)ccc2[nH]1	11.9
Nc1nccc(-c2c(-c3ccc(F)cc3)nn3cc(C(F)(F)F)ccc23)n1	-1.18
CN(C)CCCn1c(-c2nonc2N)nc2cnccc21	15.3
COc1cc(Nc2nccc(-c3cnn4ncccc34)n2)cc(OC)c1	45.4
C[C@@H](Oc1cc(-n2cnc3ccc(OC[C@@H](O)CO)cc32)sc1C(N)=O)c1ccccc1Cl	22.8
N#Cc1cccc(Nc2nccc(-c3cnn4ncccc34)n2)c1	22.3
COc1cc(/C=N/Nc2ncnc3c2cnn3C(C)C)ccc1O	22.1
Nc1ccc(C#Cc2cncnc2Nc2ccc(OCc3cccc(F)c3)c(Cl)c2)cc1	1.86
Cc1ccc2c(c1)/C(=N/Nc1ccc(S(N)(=O)=O)cc1)C(=O)N2	14.6
NC(=O)c1cccc(Nc2nccc(Nc3cccc(F)c3)n2)c1	30.6
NS(=O)(=O)c1ccc(NC=C2C(=O)Nc3ccc4ncsc4c32)cc1	102
Cc1ccc2c(-c3ccnc(Nc4cccc(C(F)(F)F)c4)n3)c(-c3ccccc3)nn2n1	24.9
NS(=O)(=O)c1ccc(N/N=C2\C(=O)Nc3ccc(Cl)cc32)cc1	9.79
COC(=O)c1cncc(/C=C/c2c(C)cc(O)cc2C)c1	2.63
COc1cccc(-n2ncc3c(N/N=C/c4ccc(S(C)(=O)=O)cc4)ncnc32)c1	31.4
CN(C)C(=O)O[C@H]1CN[C@H](C#Cc2cc3ncnc(Nc4ccc(OCc5cccc(F)c5)c(Cl)c4)c3s2)C1	1.19

Structure (SMILES)	inhibition [%]
Cc1cc(Cl)cc2c1NC(=O)C2=NNc1ccc(S(N)(=O)=O)cc1	1.06
Cc1ccc(C(=O)NC2CC2)cc1-c1ccc2[nH]ncc2c1	1.13
O=C(Nc1ccc(Oc2ccc3[nH]c(NC(=O)c4ccco4)nc3c2)cc1)Nc1cc(C(F)(F)F)ccc1F	38.1
NS(=O)(=O)c1ccc(-c2cc3ccncc3cc2OCc2ccccc2)cc1	1.58
Cc1cc(O)cc(C)c1/C=C/c1cncc(C(=O)N(C)C)c1	3.92
CN(c1ccc(NC(=O)Nc2ccc(OC(F)(F)F)cc2)cc1)c1ccnc(Nc2cccc(S(N)(=O)=O)c2)n1	90.1
Cc1ccc(O)cc1Nc1ccnc2ccc(S(C)(=O)=O)cc12	68.8
Cc1cc(-c2ccccn2)cc(C)c1/C=C/c1cncc(-c2nn[nH]n2)c1	14.4
O=C1Nc2ccccc2/C1=C/Nc1ccc2[nH]c(=O)[nH]c2c1	26.6
ON=C1CCc2cc(-c3nc(C4CCNCC4)[nH]c3-c3ccncc3)ccc21	0.4
C[C@@H](Oc1cc(-n2cnc3ccc(OCC4CCN(C)CC4)cc32)sc1C(N)=O)c1ccccc1C(F)(F)F	18.6
Cc1nc(-c2ccccc2)n2nc(NCCCN3CCOCC3)ncc12	2.24
[O-][S+]1CCN(Cc2ccc(-c3ccc4ncnc(Nc5ccc(OCc6ccccc6)c(Cl)c5)c4c3)o2)CC1	11.7
Oc1cccc(-c2nc(-c3ccccc3)[nH]c2-c2ccncc2)c1	30.4
Nc1nccc(-c2c(-c3ccc(F)cc3)ncn2CCCN2CCOCC2)n1	17
Cc1ccc(Nc2ccnc(Nc3cccc(C(N)=O)c3)n2)cc1O	95
